Results: the supplement of paper PMC6555819

test system: VDR:RXRa (NR concentration 270 nM, RXRa partner concentration 90 nM); assay: PBM binding z-score (relative to random genomic background probes); higher = stronger binding; sequences stand for … in GC…GCGATTGACAGCGTAGAATGAAGG
Description: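 Protein-binding microarray (Agilent 4x180K custom design, double-stranded 60-nt probes: 5' GC cap, 34-nt variable region, 24-nt constant primer region; full probe sequence given). Purified or IVT nuclear receptor:RXRα heterodimers (3:1 NR:RXRα, mostly 270:90 nM) or homodimers were incubated for 1 h in PBS with 2% milk and no ligand, then detected with Alexa488 antibodies. Fluorescence from o1-orientation probes (~5 replicates averaged) was converted to z-scores against 500 random hg19 background probes. Variable regions are seed direct-repeat (DR0–DR5) sites, all their single-nucleotide variants and half-site ablations.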

Sequence	PBM binding z-score
CCTAGCAGGCCAATCTGGTTCACTCAAGGCTTGA	0.38
ATCTCTAGGTAAAAGTTCAGTGAGTCCCGAGGAT	2.09
TTACCAAGGTGAGCCGAGGTCGTTGATCCAACTC	4.51
CTCGAAAGGTCGTGCTCACGTGAGTATACCAAAC	3.23
CGAACTAGGTGATCCAGGACAGTGAATACATTGA	0.541
AGAACGAGGGCACGGTGAGTTGATAGCAGAGTAG	2.56
AGAATGAGGTTACAAAAGATCAGGGAAACGCTTG	1.24
ATACCAAGGTGATCGTGAAGTCGTTGATACTAAC	0.0498
AAAATGAGGTTATTAAGATCAGGGAATTGCGGTC	2.47
TAGCCTAGGTCAGATGGGGCCAGTATACGCTATA	2.69
TCTATTAGTTGATAAGGGCAACCGAAACAGCGGA	0.713
CCGACTGGGGCAGAAAGGATACCATACCATCCGG	-0.772
TGAATGAGGTTATAAGATCAGGGATCGTTGCAAA	0.956
TCTTGTAGATCAAGCCGGTTAAGAAAGCCTGAGT	0.32
AGTGAAAGTTCATCTAGGTAACGTAAGATATGCT	4.97
GCATATAGGTAATATAAGGTGAAAGTCCGATTGT	0.397
ACAGACAGGTCAGTGAAGGTAACTCAGCTGGACG	1.41
TTACCAAGGTGAGCTGAGGTCGTGGATCCAACTC	3.37
ATGTGTAGGTTAGCTGGGGTCATTCAGACTAGGC	6.24
CGTCCAAGGTTATAGGAGGTCAGTGAAGACAGAT	4.85

Sequence	PBM binding z-score
CGAACTAGGTCATTGACAAGACAGTGAATAGTAA	1.89
TCATATAGGTAAACGGTGAAAGTCGGTGTGGTAA	0.79
CTTCGGAGGACAACAGGAGGTCAGAGCTGCCAGA	2.12
TCTTGTAGATCAAAGGTAAAGAAAGCCGAAGCCT	0.385
CCAGACAGGTGACAGGTAACTCAGTCTGGTACGC	-0.206
CCTAGCAGGCCAGGGGCACTCAAGCATTTCGCTT	-0.66
TATCCAGGGTCAAAGGCCAGAGTACGAATGTCGA	4.95
CGAACTAGGTCGGAACAGGACAGTGAAGGATGAT	-0.292
AGTCAAAGTTCATCTAGGTAACGTAGGATATGCT	5.09
AGTCAAAGTTCATGACGAGGTAACGTAAAGCACG	4.64
TCATATAGGTAATACAGGTGAAGGTCGGCATCTA	1.62
GGAACGAGGGCAAGTTGATAGAAGAGTTTGATGG	0.975
CCGACTGGGACATAAGGTTACCATAAGCCAGCCC	0.181
CAGCGTAGGTCAGGGCCAGTATAGGAGGAACGTT	0.388
TATAGCAGGCCAGAGGGTCACTCAAGAGGTACGG	1.58
ATCTCTAGGTAAGACTCAGTTCAGTGGAGAACGC	0.529
CCAGACAGCTGAAAGGTAACTCAGTCTGGTACGC	-0.0821
CAGACTAGGTCAAGAGGTCAAAGTCCGCTTCCCG	5.97
CTCGAAAGGTCGGTTGAGGTGAGAATACGGATAA	2.26
CCTACTGGGCCACGAAAGCTCATTGATTCAGTGA	-0.828
